Measurements reported in PubChem BioAssay AID686979 (National Center for Advancing Translational Sciences (NCATS), 2013).
Values joined by “and” are separate entries in the source; they are usually repeats but may differ in a detail not shown here. Equal values may be shown once. Screen size: about 420,000 compounds; about 50,000 (12%) were called active. Inconclusive results (about 26%) are left out. Shown is part of a subset that was picked to be rich in actives. Where a call stands in place of a potency, no number is given. Values without a mark were called inactive. Calls come from the whole dose curve; as a rule, active = well fitted inhibition curve with a large enough effect; inconclusive = small, poorly fitted or top-dose-only effect; inactive = flat fitted curve, though single readings scatter.

Assay: qHTS for Inhibitors of human tyrosyl-DNA phosphodiesterase 1 (TDP1): qHTS in cells in presence of CPT; note: nearly all actives have a fitted effect of over 55% in size
Settings: chicken DT40 Tdp1-/-;hTDP1 cells + 20 nM CPT, ATP luminescence, 48 h; series mostly up to 46.2 µM
Method in brief: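 Chicken DT40 Tdp1-/- cells complemented with human TDP1, 400 cells/well, exposed to compounds plus 20 nM camptothecin for at least 48 h at 37 C; viability read as ATP content by CellTiter-Glo luminescence.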
Potency is the fitted concentration of half-maximal effect.

Compound	Potency	activity change, negative = growth inhibition
COc1cccc(OC)c1C(=O)N1CCN(Cc2cccnc2)CC1	inactive	
COc1cccc(NC(=O)CSc2cc(=O)n(C)c3ccc(Cl)cc23)c1	23.1 µM (active)	
O=C(NCC(=O)N1CCN(c2ncc(C(F)(F)F)cc2Cl)CC1)c1ccc(Br)o1	16.4 µM (active)	
Cc1ccc(F)cc1NC(=O)N1CCCN(c2ccc(C(F)(F)F)cn2)CC1	inactive	
CCOC(=O)CC1C(=O)NCCN1c1nc2c(C)cccn2c(=O)c1/C=C1\SC(=S)N(C(C)CC)C1=O (stereo unspecified)	16.4 µM (active)	
CCCC(=O)Nc1cccc(NC(=S)NC(=O)C(C)Oc2ccc(Cl)cc2Cl)c1 (stereo unspecified)	inactive	
CC(=O)N1CCN(CC(C)(C)NS(=O)(=O)c2ccc(C)cc2)CC1	inactive	
COc1ccc(C2/C=C\CN(CC(C)C)CC(=O)N2Cc2ccc(F)cc2)cc1 (stereo unspecified)	inactive	
CC(CN1CCCCC1)c1ccccc1 (stereo unspecified)	inactive	
Cc1ccc(S(=O)(=O)N2C[C@]3(O)C[C@@H]4C(=O)N(c5ccccc5)C(=O)[C@@H]4C[C@]3(OC(=O)NC3CC3)C2)cc1	inactive	
Cc1cc(C(=O)CSc2nc(N)cc(=O)[nH]2)c(C)n1CCc1ccc(Cl)cc1	16.4 µM (active)	
O=C(Oc1ccc(C(=S)N2CCOCC2)cc1)c1ccc(F)cc1	inactive	
CCCc1cc(=O)[nH]c(SCC(=O)Nc2ccc(S(=O)(=O)N3CCCC3)cc2)n1	inactive	
COc1cccc(-n2c(SCC(=O)NC3CCS(=O)(=O)C3)nc3ccccc3c2=O)c1 (stereo unspecified)	inactive	
CCN(CC)CCCC(C)n1c2nc(=O)[nH]c(=O)c-2nc2cc(Cl)ccc21 (stereo unspecified)	8.2 µM (active)	
Nc1ccc2nn(-c3ccc(Cl)cc3)nc2c1	6.51 µM (active)	
CCOc1ccc(NC(=O)c2c(NC(=O)Cc3ccccc3)sc3c2CCCCC3)cc1	18.4 µM (active)	
Cc1ccccc1NC(=O)CCOc1ccccc1	inactive	
O=C1CCC(C(=O)Nc2ccc(OC(F)F)cc2)N1 (stereo unspecified)	inactive	
COc1cc(N=Cc2c(O)[nH]c3ccccc23)cc(OC)c1OC	20.6 µM (active)	
O=C(CCC(=O)NNc1nc2ccccc2c2nc(-c3ccccc3)nn12)NCCCN1CCCC1=O	inactive	
CCN(CC)c1ccc(C2C(C(N)=O)=C(C)Nc3nc(SCc4ccccc4)nn32)cc1 (stereo unspecified)	inactive	
O=C(CN1CCCCCC1)Nc1ccc(S(=O)(=O)N2CCCCC2)cc1	inactive	
CCCC(=O)Nc1ccc(C(=O)N/N=C/c2ccc[nH]2)cc1	inactive	
COC(=O)C1=C[C@@H](C(=O)OC)[C@@H]2C3=C(C(=O)[C@]2(C)NC(=O)c2ccccc2)[C@H](C)n2c(=O)n(C)c(=O)n2[C@@H]3C1	inactive	
NCCCNCCCCN(CCCN)/[N+]([O-])=N/O	13.3 µM (active)	

Compound	Potency	activity change, negative = growth inhibition
CCOc1ccc2nc(C(=O)N3CCCC(C)C3)sc2c1 (stereo unspecified)	inactive	
Cc1ccc(-c2ccnc(-n3ncc(C(=O)N(C)Cc4cccc5ncccc45)c3C3CC3)n2)o1		10% [at 9.04 µM]
COc1ccccc1-c1cc2nc(C)c(CCC(=O)O)c(C)n2n1	inactive	
Cc1onc(-c2c(F)cccc2Cl)c1C(=O)N(C)CC(=O)Nc1cccc(F)c1	inactive	
COC(=O)c1c(C(=O)OC)c2n(c1C)CCS2	inactive	
COCCNS(=O)(=O)c1cc(-c2nn3c(C)nnc3c3ccccc23)ccc1C	inactive	
Cc1nc(COc2cccc(Cl)c2)sc1C(=O)/C=C/N(C)C	inactive	
CC1CCCCN1CCCNc1ccc(C(CC(N)=O)NC(=O)c2ccccc2)cc1[N+](=O)[O-] (stereo unspecified)	inactive	
COc1cc(=O)n2c(c1C(=O)NCc1ccco1)CCN(Cc1ccccc1)CC2		13.5% [at 9.04 µM]
COc1ccccc1C1CN(Cc2ccccc2O)Cc2ccccc2O1 (stereo unspecified)		-2.83% [at 9.04 µM]
COc1ccc(-c2nc(CS(=O)CC(=O)NCc3ccccn3)c(C)o2)cc1 (stereo unspecified)	18.4 µM (active)	
O=C(O)CCC(=O)NCc1ccc(C(=O)O)cc1	inactive	
c1ccc(-n2nnnc2N2CCOCC2)cc1	inactive	
COc1ccc(N(CC(=O)Nc2cccc3ccccc23)S(C)(=O)=O)c(OC)c1	inactive	
O=C(CCc1ccccc1)Nc1ncc([N+](=O)[O-])s1	20.6 µM (active)	
COc1cccc(C(=O)NCc2ccc3c(c2)CCN3C(=O)c2ccncc2)c1	inactive	
C[C@@H]1CN([C@H](C)CO)C(=O)CCCn2nncc2CO[C@@H]1CN(C)S(=O)(=O)c1cccc(C#N)c1	inactive	
Cc1ccc2nc(CN3CCN(S(=O)(=O)c4ccc(C)c(C)c4)CC3)oc2c1	inactive	
CCOc1ccccc1NC(=O)C1=C(C)Nc2ncnn2C1c1ccc(NC(C)=O)cc1 (stereo unspecified)	inactive	
CC(Oc1ccc2c(-c3ccccc3)cc(=O)oc2c1)C(=O)NC(Cc1c[nH]c2ccccc12)C(=O)O (stereo unspecified)	inactive	
CS(=O)(=O)N(CC(=O)N1CCc2ccccc2C1)c1ccc(Br)cc1	inactive	
CCOC(=O)c1oc2ccc(S(=O)(=O)n3nc(-c4ccccc4OC)cc3N)cc2c1C	18.4 µM (active)	
CCc1cccc(NC(=O)COC(=O)C2CCN(c3ccc(C(F)(F)F)cn3)CC2)c1	inactive	
Cc1cccc2cc3c(N)c(C(=O)N4CCCc5ccccc54)sc3nc12	4.11 µM (active)	
COc1ccc(-n2nc(C(=O)NCCc3ccc(Cl)cc3)c3c4ccccc4n(C)c3c2=O)cc1Cl	3.66 µM (active)	
Cc1nnc(N/N=C/c2cccs2)[nH]c1=O	inactive	

Compound	Potency	activity change, negative = growth inhibition
COc1ccc(C(=O)Nc2c(Cl)cc(Cl)cc2C(=O)N2CCC(C)CC2)cc1	inactive	
O=C(Nc1cc(F)ccc1F)c1ccc2c(=O)n3c(nc2c1)CCC3	inactive	
CCCN(CCC)CCNC(=O)Cn1cnc2sc(C)c(S(=O)(=O)N3CCC(C)CC3)c2c1=O	inactive	
C[C@H](NC(=O)OC(C)(C)C)c1nnc(SCC(N)=O)o1	inactive	
COC(=O)c1ccc2nc(-c3cccc(Br)c3)c(Cc3ccccc3C(F)(F)F)n2c1	inactive	
Cc1cc[n+](-c2[nH]c(=O)sc2/C=N/NC(=O)c2ccccc2[O-])cc1C	inactive	
COc1ccc([N+](=O)[O-])cc1N(CC(=O)Nc1ccccc1C(=O)N1CCOCC1)S(C)(=O)=O	inactive	
CCCN(CC(=O)Nc1ccccc1C)C(=O)c1ccc(OCC(=O)N2CCOCC2)c(OCC)c1	inactive	
CC(C)(C)NC(=O)COc1ccc(CNc2ccc3[nH]c(=O)[nH]c3c2)cc1	inactive	
O=C(COc1ccc(Cl)cc1)Nc1ccc2oc(=O)ccc2c1	inactive	
O=C(CN1C(=O)CC(c2ccccc2)S(=O)(=O)c2ccccc21)NC1CCCC1 (stereo unspecified)	inactive	
COc1ccc(C2=NS(=O)(=O)N(C)C(C(=O)N3CCCCC3)=C2)cc1	inactive	
CCOc1ccc(S(=O)(=O)Nc2ccc(S(=O)(=O)Nc3cc(OC)ccc3OC)cc2)cc1	inactive	
Cc1cc(C(=O)OCC(=O)NCc2ccco2)c(C)n1-c1ccccc1	2.31 µM (active)	
ClC/C=C/C[n+]1ccccc1Cl	inactive	
CN1CCN(c2nc3c(c(=O)[nH]c(=O)n3C)n2Cc2cccc3ccccc23)CC1	inactive	
O=C(NC1CCN(S(=O)(=O)c2ccc(F)cc2)CC1)c1ccccc1	inactive	
Cc1cc(N2C(=O)C(=O)/C(=C(/O)c3ccccc3)C2c2cccc(Br)c2)no1 (stereo unspecified)	inactive	
O=C(Nc1ccc(Br)cc1)c1cccc(NC(=O)C2C3CC4OC(=O)C2C4C3)c1 (stereo unspecified)	inactive	
O=C(CSc1oc(-c2ccccc2)nc1S(=O)(=O)c1ccc(Br)cc1)NC1CCCCC1	inactive	
CC(=O)Nc1ccc(S(=O)(=O)NC(C)C(=O)OCCOc2ccc(F)cc2)cc1 (stereo unspecified)	inactive	
CC1CCN(C(=O)Cn2c(=O)n(-c3ccc(Cl)cc3)c(=O)c3c4c(sc32)CCC4)CC1	inactive	
c1csc(-c2nnc(COc3ccc4c(c3)OCO4)o2)c1	inactive	
COc1ccccc1-c1sc2ccccc2c1-c1ccc(C(C)=O)cc1	inactive	
CCc1ccc(CNC(=O)C2CCN(c3nn4cc(-c5ccc(F)cc5)nc4s3)CC2)cc1	inactive	
COc1ccc2c(c1)C(=O)Nc1cc(Cl)ccc1N2	inactive	

Compound	Potency	activity change, negative = growth inhibition
Cc1cc(NC(=O)CCC2COc3ccccc3O2)no1 (stereo unspecified)	inactive	
CC1(C)CC(N2CCN(C(c3ccccc3)c3ccccc3)CC2)=CC(=[N+]2CCCCC2)C1	0.164 µM (active)	
Cc1ccc(-n2nc3ccc(NC(=O)/C=C/c4ccco4)cc3n2)cc1C	23.1 µM (active)	
O=C(CSc1nc2[nH]ncc2c(=O)[nH]1)Nc1ccc(F)cc1	inactive	
CN=C1S/C(=C\c2c(OC)cc(OC)cc2OC)C(=O)N1C	inactive	
Cc1ccc(C(=O)C[n+]2cc(-c3ccccc3)n3c2CCCCC3)cc1	5.62 µM (active) and 1.64 µM (active)	
Cc1ccc(Cl)cc1NC(=O)CSc1nccn1C	inactive	
Cc1ccc(C)c(N2CCN(Cc3nnc(-c4ccccc4)o3)CC2)c1	inactive	
Cc1cccc(NC(=O)COC(=O)CCc2ccccc2)c1C	inactive	
COc1ccccc1Oc1ccc(N2CC(C(=O)OCC(=O)c3ccc(F)cc3)CC2=O)cc1 (stereo unspecified)	inactive	
CCOc1ccc(OCc2ccc(C(=O)N(C)c3ccccc3)o2)cc1	inactive	
Cc1ccc(N2CC(C(=O)NCCS(=O)(=O)N3CCN(c4ccccc4)CC3)CC2=O)cc1 (stereo unspecified)	inactive	
S=C(Nc1cccc(Cl)c1)Nc1ccc2cn[nH]c2c1	inactive	
Cc1nc(NC(=O)C2CCCCC2)sc1C	inactive	
O=C(Nc1ccccc1N1CCOCC1)c1ccc(OCc2cscn2)cc1	inactive	
COc1ccc(/C=N/n2nnnc2N)cc1OC	inactive	
COc1ccc(C(CNC(=O)c2ccc(S(=O)(=O)Nc3ccccc3F)cc2)N(C)C)cc1 (stereo unspecified)	inactive	
CC(=O)Nc1ccc(/C=N/NC(=O)c2cccs2)cc1	inactive	
CC(Oc1ccccc1F)C(=O)NN (stereo unspecified)	inactive	
O=C(Nc1cccnc1Cl)c1cc(-c2cccc(Cl)c2)on1	inactive	
COc1ccccc1CNS(=O)(=O)c1cc2c3c(c1)CCC(=O)N3CCC2	inactive	
Cc1ccc(CN2CCCOCCS2(=O)=O)cc1	inactive	
CC(=O)c1cccc(Nc2ccc3cc(S(=O)(=O)N4CCC(C)CC4)ccc3n2)c1	18.4 µM (active)	
